Shown are actives, neighbours in structure and some others; about 3.6% of the full set was active somewhere.
Wnt act: Wnt/beta-catenin pathway activators, primary screen, cell-based, plate reader, single point. Wnt/beta-catenin reporter cell assay, activator. activation, % at 9.35 µM. 300,000 tested, 1.2% active. AID 743398, 2014; in the data active means activation above about 30%, passing the limit was not always enough;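 further: 0% = neutral control wells and 100% = positive control wells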
APOBEC3A inh: APOBEC3A ssDNA deaminase inhibitors, primary screen, selectivity assay for APOBEC3G inhibitor project, biochemical, FAM/TAMRA oligo cleavage fluorescence; DNA dC->dU-editing enzyme APOBEC-3A (Homo sapiens), P31941; recombinant A3A, FAM/TAMRA ssDNA deamination fluorescence; inhibition, % at 20 µM; 330,000 tested, 0.41% active; AID 493011, 2011;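 active means at least 40% inhibition at 20 µM here, with at most 30% in a related deaminase screen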;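 further: plate controls were A3A with DMSO for no effect and wells lacking A3A enzyme for full effect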
Target sequence (P31941 whole entry, looked up): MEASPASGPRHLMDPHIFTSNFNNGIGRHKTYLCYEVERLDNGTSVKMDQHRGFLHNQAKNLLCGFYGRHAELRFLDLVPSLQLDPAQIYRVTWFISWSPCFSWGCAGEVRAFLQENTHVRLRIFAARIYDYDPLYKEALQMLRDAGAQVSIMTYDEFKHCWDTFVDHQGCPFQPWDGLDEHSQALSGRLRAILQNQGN
APOBEC3G inh: APOBEC3G DNA deaminase inhibitors, primary screen, biochemical, fluorescence, single-stranded DNA substrate, uHTS; recombinant A3G, ssDNA deamination FAM/TAMRA fluorescence; inhibition, % at 20 µM; 330,000 tested, 0.28% active; AID 493012, 2011;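 active means inhibition of at least 40% at 20 µM, with no more than 30% in the related APOBEC3A deaminase screen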;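 further: plate controls were DMSO wells with A3G for no effect and wells lacking A3G enzyme for full effect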
Target sequence (Q9HC16 whole entry, looked up): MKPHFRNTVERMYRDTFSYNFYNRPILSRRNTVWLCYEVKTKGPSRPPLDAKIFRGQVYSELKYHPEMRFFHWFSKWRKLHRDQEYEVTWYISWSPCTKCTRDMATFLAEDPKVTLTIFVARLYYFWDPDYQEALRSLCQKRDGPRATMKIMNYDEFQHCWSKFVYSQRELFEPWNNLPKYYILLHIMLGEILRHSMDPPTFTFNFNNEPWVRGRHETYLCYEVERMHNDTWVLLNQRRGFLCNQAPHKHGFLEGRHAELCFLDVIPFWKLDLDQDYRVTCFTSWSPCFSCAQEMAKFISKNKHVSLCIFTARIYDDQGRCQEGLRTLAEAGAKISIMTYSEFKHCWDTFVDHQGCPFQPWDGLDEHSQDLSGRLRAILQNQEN
MITF act: activators of MITF-driven TRPM1 promoter reporter, primary screen, cell-based, SK-MEL-5, luciferase, single point; SK-MEL-5 TRPM1-promoter luciferase, 24 h; % of positive control, neutral wells = 0; activation, % at 12.5 µM; 300,000 tested, 0.75% active;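 active means mean activation of at least 80% with every replicate also reaching 80%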;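 further: 0% = neutral control wells and 100% = parthenolide positive control wells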
PHOSPHO1 block: PubChem AID 1565. Phosphoethanolamine/phosphocholine phosphatase (Homo sapiens), Q8TCT1. inhibition, % at 13.3 µM. 290,000 tested, 1.1% active. recombinant PHOSPHO1, absorbance phosphatase assay; in the data active means inhibition above about 60%
esBAF inh: Bmi1 luciferase reporter increase in mESCs, primary screen, esBAF inhibitor project, mouse ES cells, Bmi1 luciferase knock-in, single point; 24 h; 100% = twice the neutral-well signal; reporter increase, % at 12.5 µM; 350,000 tested, 2% active; AID 602393, 2012; in the data active means activation above about 40%;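 further: 0% = median of the plate's neutral control wells and 100% = double that signal; a rise in the Bmi1 reporter signal indicates esBAF inhibition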
Active calls of the source: *; ? = inconclusive; / = not tested or not shown.

SMILES | Wnt act | APOBEC3A inh | APOBEC3G inh | MITF act | PHOSPHO1 block | esBAF inh
O=C(NNC(=S)NC(=O)c1ccccc1[N+](=O)[O-])c1ccccc1[N+](=O)[O-] | -2 | -2 | 3 | 5 | 85* | -6
CC(C)(C)C(=O)Nc1nc2cc3c(cc2s1)OCO3 | 42* | 3 | -3 | ? | 11 | 29
Cc1c(/C(O)=C2/C(=O)C(=O)N(Cc3cccnc3)C2c2cccs2)cnn1-c1ccccc1 (stereo unspecified) | -3 | -1 | -3 | 53 | -27 | 46*
O=C(C[C@@H]1CC[C@@H](NC(=O)Nc2ccc(C(F)(F)F)cc2)[C@H](CO)O1)NCc1ccccn1 | / | / | / | / | / | -7
Cn1c(/C(C#N)=C(\O)c2ccc(Br)s2)nc2ccccc21 | 20 | 7 | 1 | 24 | 27 | 47*
Fc1ccccc1C1CC(c2ccco2)=Nc2ccccc2S1 (stereo unspecified) | 35* | 2 | -3 | -8 | 0 | 11
O=C(Nc1ccc(Cl)cc1)c1ccc2c(c1)OCO2 | / | -3 | -3 | 71 | 34 | /
CCN(CC)c1ccc(NC(=O)c2ccccc2F)cc1S(=O)(=O)Nc1ccccc1OC | / | 3 | 32 | 4 | 64* | /
COc1ccc(CN(C)C[C@H]2OCCCC[C@H](C)Oc3ccc(NC(=O)Nc4ccc(F)cc4)cc3C(=O)N([C@@H](C)CO)C[C@@H]2C)cc1 | / | / | / | / | / | -8
O=C(NCC1CC1)[C@@H]1[C@@H](CO)[C@@H]2Cn3c(ccc(C4=CCCC4)c3=O)[C@H]1N2C(=O)C1CC1 | / | / | / | / | / | 4
C[C@H](N)c1nnc(SCc2c(Cl)cccc2Cl)o1 | / | 3 | 5 | / | 47 | 0
COC(=O)c1sc2nc3c(cc2c1N)CCCC3 | 58* | 4 | 0 | -7 | 23 | /
Cc1c(NC(=O)COC(=O)c2cc3c4ccccc4n(C)c3s2)c(=O)n(-c2ccccc2)n1C | 3 | -1 | -1 | -30 | 62* | 0
Cc1csc(-c2coc3cc(O)cc(C)c3c2=O)n1 | 22 | -3 | -4 | 10 | 7 | 60*
COc1ccc(S(=O)(=O)Nc2ccc3c(c2)C(=O)N([C@@H](C)CO)C[C@H](C)[C@@H](CN(C)S(=O)(=O)c2cccs2)O3)cc1 | / | / | / | / | / | 8
O=C(C[C@@H]1C=C[C@H](NC(=O)c2ccncc2)[C@@H](CO)O1)NCC1CCCCC1 | / | / | / | / | / | 5
CCc1cc(C(=O)Nc2ccc(OC)nc2)sc1C | 21 | -2 | -4 | 59 | / | 47*
Fc1ccc(-c2n[nH]c(=S)n2CC2CCCO2)cc1 (stereo unspecified) | 1 | 0 | 36 | 0 | 88* | /
COC(=O)[C@@H](NC(=O)Nc1cccc(OC)c1)C(C)C | / | 1 | -3 | 0 | 60* | -4
COc1ccccc1/C=C/C=N/n1c(-c2ccco2)n[nH]c1=S | 2 | -5 | 16 | / | 85* | /
O=C(COc1ccccc1)NCCSc1ccccc1 | 18 | -1 | -3 | / | -16 | 52*
CSc1nccc(N/N=C/c2ccccc2)n1 | 37* | 3 | -1 | 97* | 24 | 52
COc1cccc(NC(=O)N2C[C@@H](O)COC[C@H]3O[C@@H](CC(=O)NC4CCC4)CC[C@@H]32)c1 | / | / | / | / | / | 5
CC(=NNc1ccc([N+](=O)[O-])cn1)c1ccccc1 | 6 | / | / | 92* | / | 88*
COc1ccc2nc(N3CCC(C)CC3)c(C#N)cc2c1 | / | -3 | -5 | 84* | -6 | 64*
SMILES | Wnt act | APOBEC3A inh | APOBEC3G inh | MITF act | PHOSPHO1 block | esBAF inh
N#Cc1cc(C#N)c(N2CCN(c3ccccn3)CC2)nc1N | 30 | 7 | 0 | 98* | -32 | /
Cc1ccc(S(=O)(=O)Nc2cccc(-c3ccc(N4CCCCCC4)nn3)c2)cc1 | 20 | -3 | -7 | ? | 3 | 67*
c1ccc2nc(-c3ccncc3)ccc2c1 | / | 0 | -3 | / | 24 | 31
Cc1ccc(S(=O)(=O)NNC(=O)Cc2cccn2C)cc1 | -1 | 0 | -5 | 8 | 9 | -5
Cc1c(C(=O)Nc2c(C)n(C)n(-c3ccccc3)c2=O)oc2ccc(Cl)cc12 | -2 | 1 | 0 | -10 | 71* | 5
CCCOc1ccc(OCCSc2nnc(N)s2)cc1 | / | 5 | 1 | 60 | -1 | 53*
C[C@@H]1CN([C@H](C)CO)C(=O)c2cc(C#C[C@@H](C)O)cnc2O[C@@H]1CN(C)Cc1cccc(F)c1 | / | / | / | / | / | 3
O=C(Oc1ccccc1/C=C\C(=O)c1cc2ccccc2o1)c1ccccc1 | 53* | -1 | -9 | 12 | 14 | /
COc1cccc(NC(=O)Nc2nc(-c3ccc(OC)c(OC)c3)cs2)c1 | -8 | -1 | -3 | -80 | 37 | 43*
CCOC(=O)c1ccc(NC(=O)C2CC2)cc1 | / | 7 | -4 | 44 | -4 | 22
CN(C)c1cccc(-c2csc(N3CCC(C(N)=O)CC3)n2)c1 | 33* | -6 | -8 | 83* | / | 60*
COc1ccc(C(=O)NCCn2cc(SCC(=O)NCC3CCCO3)c3ccccc32)cc1 (stereo unspecified) | 3 | 3 | -5 | 0 | 58 | /
O=C(C[C@@H]1CC[C@@H](NC(=O)Nc2ccc(C(F)(F)F)cc2)[C@@H](CO)O1)NCc1cc(F)cc(F)c1 | / | / | / | / | / | 4
CCCN1CCC(NC(=O)Nc2cc(Cl)ccc2OC)CC1 | -3 | -2 | -11 | 12 | 42 | -15
O=C(Nc1cc(F)ccc1F)N1CCCCN2[C@@H](CO)[C@H](c3ccc(-c4cccnc4)cc3)[C@@H]2C1 | / | / | / | / | / | -8
Fc1cccc(F)c1/C=N/Nc1ccccn1 | 6 | -5 | -7 | 12 | 20 | /
Cc1ccc2c(c1)c1cccc3c1n2CCN3CCC(N)=O | / | 1 | -7 | 76 | 11 | 75*
CCOC(=O)c1cnc2cc(-c3ccc(Cl)cc3)nn2c1N | 21 | 4 | 4 | 149* | 12 | 67*
COc1ccc(OC)c(Nc2nc(-c3sc(NC(=O)CC(C)C)nc3C)cs2)c1 | -7 | -5 | -5 | -14 | 65* | -12
CN1C(=O)c2cc(NC(=O)Nc3ccc(Cl)cc3)ccc2OC[C@H]2O[C@H](CC(=O)O)CC[C@H]21 | / | / | / | / | / | 3
Cc1cnc(NC(=O)COc2ccccc2)s1 | 58* | -4 | -7 | / | -6 | 22
COc1ccc(-c2nnc(SCC(=O)c3cc(C)n(Cc4cccs4)c3C)o2)cc1 | -12 | 2 | 4 | -9 | 7 | 0
CCn1c(-c2cc(Cl)ccc2OC)n[nH]c1=S | / | -4 | 37 | 9 | 89* | 1
COC(=O)c1ccc(-n2cc(-c3ccc(OC)cc3)[nH]c2=S)cc1 | / | / | / | 0 | -3 | 11
CO[C@H]1CN(C)C(=O)c2ccc(NS(=O)(=O)c3ccccc3)cc2OC[C@H](C)N(Cc2cccnc2)C[C@H]1C | / | / | / | / | / | -3
COc1ccc(NC(=O)N(C)C[C@@H]2Oc3cc(-c4ccc(C)cc4)ccc3S(=O)(=O)N([C@H](C)CO)C[C@@H]2C)cc1 | / | / | / | / | / | -1
